Rows were chosen to be rich in hits. Some 19% of all compounds tested hit in one or more screens of this group.
TDP1 cell noCPT: qHTS for Inhibitors of human tyrosyl-DNA phosphodiesterase 1 (TDP1): qHTS in cells in absence of CPT. 420,000 compounds, 15% hits. DT40 Tdp1-/- hTDP1 cells, no CPT, ATP luminescence, 48 h. Potency, µM (highest dose often 46.2 µM), actives largely listed as inhibitors; also: nearly all actives have a fitted effect of over 55% in size
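Seeded 400 DT40-hTDP1 cells/well (vehicle DMSO, no 20 nM CPT); pinned compounds; ≥48 hr at 37 °C; CellTiter-Glo luminescence as viability measure.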
SW480 rerep: inducers of DNA re-replication in SW480 colon cancer cells; SW480 DNA re-replication, Hoechst DNA content imaging, 48 h; Potency, µM (highest dose often 46.1 µM), hits mostly activators; 340,000 compounds, 1.8% hits; also: nearly all actives have a fitted effect of over 55% in size
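Readout is total intensity of Hoechst-stained nuclei, excited at 405 nm and collected at 500-530 nm. Compound treatment lasted 48 hr at 37 C in 5% CO2 before staining.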
MCF10A rereplic: DNA re-replication induction in MCF 10a cells; MCF 10A DNA re-replication, Hoechst nuclear intensity, 48 h; Potency, µM (titrated, usually from 46.1 µM), actives largely listed as activators; 350,000 compounds, 2.9% hits; also: nearly all actives have a fitted effect of over 50% in size
IL1B secr inh: blocks inflammasome-driven IL-1 beta release. THP-1 LPS/ATP IL-1B secretion, AlphaLISA, 16 h; active compounds read low. activity change, % at 57.5 µM. 360,000 compounds, 4.7% hits. AID 743279; in the data active = activity change below about -50%; inconclusive = mostly about -30% to -49%
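THP-1 cells pretreated 1 hr with compounds (up to 57.5 uM final), then stimulated with LPS (250 ng/mL final) plus ATP (1.25 mM final); secreted IL-1B measured by AlphaLISA after 16 hr, decreased signal indicating inhibition.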
Chronic BCR inh: blocks chronic active B-cell receptor signaling; ABC-DLBCL IkBa-CBG/CBR reporter, luminescence ratio, 4 h; Potency, µM (titrated, usually from 46.1 µM), usual class: inhibitors; 340,000 compounds, 0.05% hits; active = well fitted inhibition curve with a large enough effect in the signal ratio, with a control signal flat, not every such curve was filed as active; inconclusive = small, poorly fitted or top-dose-only effect, or effect the other way, or a change in a side signal; the % refers to the signal ratio
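Compounds up to 46 uM were incubated four hours with TMD8 cells whose green CBG68 luciferase is fused to IkappaBalpha; red CBR luminescence normalised the signal, and concentration-effect curves were fitted to fusion, red and ratio data.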
DT40 TDP1 CPT: DT40-hTDP1 cell growth loss with CPT; 420,000 compounds, 12% hits; Potency, µM (doses to about 46.2 µM), most hits filed as inhibitors; chicken DT40 Tdp1-/-;hTDP1 cells + 20 nM CPT, ATP luminescence, 48 h; also: nearly all actives have a fitted effect of over 55% in size
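Chicken DT40 Tdp1-/- cells stably complemented with human TDP1 were seeded at 400 cells/well in medium containing 20 nM camptothecin, exposed to pin-transferred compounds, and grown at 37 °C for at least 48 hr. Viability was read as ATP luminescence.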
Each line names hits and unclear results; the compound was inactive in the other large screens. Unless noted, calls follow the shape of the dose curve; as a rule, active = well fitted curve in the direction sought with a large enough effect; inconclusive = small, poorly fitted or top-dose-only effect, or another doubt; inactive = no such curve, though single readings can be large; an effect the other way counts as inactive or inconclusive.

CS(=O)(=O)Nc1cccc2cccnc12	TDP1 cell noCPT 4.6µM, SW480 rerep inconclusive, Chronic BCR inh inconclusive, DT40 TDP1 CPT 4.6µM
Fc1ccc(COc2ccc(Br)cc2CNCC2CCCO2)cc1 (centres undefined)	TDP1 cell noCPT inconclusive, MCF10A rereplic inconclusive, IL1B secr inh -74, DT40 TDP1 CPT inconclusive
[O-][n+]1onc2c1CCc1c-2nn(-c2ccccc2Cl)[n+]1[O-]	TDP1 cell noCPT 15µM, IL1B secr inh -74, Chronic BCR inh inconclusive, DT40 TDP1 CPT 13µM
COc1ccc(Cl)cc1N(CC(=O)NC(C)(C)C)S(=O)(=O)c1ccc(C)c([N+](=O)[O-])c1	TDP1 cell noCPT 21µM, DT40 TDP1 CPT 16µM (no result: SW480 rerep)
O=C(NCCN1CCOCC1)c1ccc2c(c1)N(Cc1ccccc1F)C(=O)CS2	TDP1 cell noCPT inconclusive
O=c1cc(-c2ccccc2[N+](=O)[O-])oc2ccccc12	TDP1 cell noCPT 23µM, SW480 rerep inconclusive, MCF10A rereplic 5.2µM, DT40 TDP1 CPT 16µM
CCOc1cc(C=O)cc(N=Nc2cccc([N+](=O)[O-])c2)c1O	none
CCOc1cccc(C(=O)Nc2nc(-c3ccc(S(=O)(=O)N4CCOCC4)cc3)cs2)c1	TDP1 cell noCPT inconclusive, DT40 TDP1 CPT inconclusive
Cc1cccc(Oc2ccccc2NC(=O)CSCC(=O)Nc2cc(C)on2)c1	TDP1 cell noCPT inconclusive, DT40 TDP1 CPT inconclusive
CCCc1cc(=O)oc2c(C)c(OCC(=O)NCCCN3CCOCC3)ccc12	Chronic BCR inh inconclusive
Cc1oc2ccc(O)c(CN3CCCCCC3)c2c1C(=O)Nc1cccc(C(F)(F)F)c1	TDP1 cell noCPT 5.2µM, DT40 TDP1 CPT 3.7µM (no result: SW480 rerep, MCF10A rereplic, IL1B secr inh, Chronic BCR inh)
CCOC(=O)c1oc2ccccc2c1CN1CCCCC1	Chronic BCR inh inconclusive
Cc1ccc(OCC(=O)c2cc(C)n(CC(F)(F)F)c2C)c([N+](=O)[O-])n1	TDP1 cell noCPT inconclusive, SW480 rerep inconclusive, MCF10A rereplic inconclusive, Chronic BCR inh inconclusive
Cc1cccc2cc(CN(Cc3nnnn3C3CCCC3)C3CCCCC3)c(=O)[nH]c12	TDP1 cell noCPT inconclusive, SW480 rerep inconclusive, MCF10A rereplic inconclusive, DT40 TDP1 CPT 21µM (no result: Chronic BCR inh)
O=C(NCCN1CCN(Cc2ccccc2)CC1)c1ccc(CS(=O)(=O)c2ccc(Br)cc2)o1	TDP1 cell noCPT inconclusive, DT40 TDP1 CPT inconclusive
Cc1ccc(CN2C(=O)NC(Cc3c[nH]c4ccccc34)C2=O)cc1 (centres undefined)	none
c1ccc(NCc2nc3ccccc3n2CCOc2ccccc2)cc1	TDP1 cell noCPT inconclusive, Chronic BCR inh inconclusive, DT40 TDP1 CPT inconclusive (no result: SW480 rerep)
CCOc1ccc(Br)cc1C(=O)N/N=C/c1cccc(C)n1	MCF10A rereplic 18.4µM
COc1ccc(NC(=O)c2cc(-c3ccccn3)nc3ccccc23)cc1S(=O)(=O)N(C)C	TDP1 cell noCPT 9.2µM, MCF10A rereplic inconclusive, DT40 TDP1 CPT inconclusive
NS(=O)(=O)c1ccc(CCNCc2cc(Cl)ccc2OCc2ccccc2)cc1	TDP1 cell noCPT inconclusive, IL1B secr inh -99.9, Chronic BCR inh inconclusive, DT40 TDP1 CPT inconclusive
O=C(NNc1nc(-c2ccccc2)c2cc(Br)ccc2n1)c1ccc(S(=O)(=O)N2CCOCC2)cc1	TDP1 cell noCPT inconclusive, SW480 rerep inconclusive, IL1B secr inh -51, DT40 TDP1 CPT inconclusive
COc1ccc(C[C@H]2CN3C(=NC[C@@H]3C(C)C)N2C[C@H](C)NC(=O)c2ccc(C)c(Br)c2)cc1	TDP1 cell noCPT 18µM, IL1B secr inh -57, DT40 TDP1 CPT 29µM
OC1CCN(c2c3c(nc4cc(-c5ccc(F)cc5)nn24)CCC3)CC1	TDP1 cell noCPT inconclusive, DT40 TDP1 CPT 16µM
Cc1ccc(S(=O)(=O)NCc2ccc(C(=O)N3CCN(c4ccccn4)CC3)cc2)cc1	TDP1 cell noCPT inconclusive, DT40 TDP1 CPT inconclusive
Cc1ccc(NC(=O)c2c(C)oc3ccc(O)c(CN4CCOCC4)c23)c(C)c1	none (no result: SW480 rerep, MCF10A rereplic, IL1B secr inh, Chronic BCR inh)
COC(=O)Nc1ccc2c(c1)N(C(=O)CCCl)c1ccccc1S2	SW480 rerep inconclusive, MCF10A rereplic inconclusive, IL1B secr inh -96, Chronic BCR inh inconclusive
CCN(CC(=O)Nc1c(F)cccc1F)C(=O)COc1ccc2c(c1)CCC2	Chronic BCR inh inconclusive
COc1cc(C(=O)N2CCc3c([nH]c4ccccc34)C2c2ccccc2)cc(OC)c1OC (centres undefined)	TDP1 cell noCPT 6.51µM, DT40 TDP1 CPT 7.31µM (no result: SW480 rerep, MCF10A rereplic, IL1B secr inh, Chronic BCR inh)
CCN(C1CCCCC1)S(=O)(=O)CCNC(=O)c1ccccc1	TDP1 cell noCPT inconclusive
Cc1cc(C)c2[nH]c(=O)c(C(c3nnnn3CC3CCCO3)N3CCCC(C)C3)cc2c1 (centres undefined)	TDP1 cell noCPT inconclusive, IL1B secr inh inconclusive, DT40 TDP1 CPT 18µM
COc1cc(/C=N/NC(=O)NC23CC4CC(CC(C4)C2)C3)ccc1OCC(N)=O	TDP1 cell noCPT 8.2µM, DT40 TDP1 CPT inconclusive
COc1ccc(C(=O)NCC2(N3CCN(C)CC3)CCCCC2)cc1	none (no result: SW480 rerep, MCF10A rereplic, IL1B secr inh, Chronic BCR inh)
CCOC(=O)N1CCN(C(=O)C2CCC(=O)N(Cc3ccccc3OC)C2)CC1 (centres undefined)	none (no result: SW480 rerep, MCF10A rereplic, Chronic BCR inh)
COCC(C)n1c(C)cc(C(=O)CN2C(=O)NC3(CCCCC3C)C2=O)c1C (centres undefined)	TDP1 cell noCPT 20.6µM, DT40 TDP1 CPT inconclusive
CCOC(=O)c1sc(N(Cc2ccccc2)C(=O)CCl)nc1C	TDP1 cell noCPT 21µM, MCF10A rereplic inconclusive, IL1B secr inh -101, Chronic BCR inh inconclusive, DT40 TDP1 CPT inconclusive
O=C(C(Sc1ccccc1)c1ccccc1)N1CCN(c2ccccc2F)CC1 (centres undefined)	TDP1 cell noCPT 23µM, DT40 TDP1 CPT inconclusive
COc1ccc(N2CCN(C(=O)Oc3ccc([N+](=O)[O-])cc3)CC2)cc1	TDP1 cell noCPT 26µM, DT40 TDP1 CPT inconclusive (no result: SW480 rerep, MCF10A rereplic, Chronic BCR inh)
CCn1c(SCC(=O)Nc2ccc(C)cc2)nc2sc3c(c2c1=O)CCN(C)C3	TDP1 cell noCPT inconclusive, Chronic BCR inh inconclusive, DT40 TDP1 CPT inconclusive
COC(=O)c1cc(NC(=O)c2cc(C(C)(C)C)nn2Cc2ccc(F)cc2)ccc1N1CCOCC1	TDP1 cell noCPT 18µM, IL1B secr inh inconclusive, DT40 TDP1 CPT inconclusive
Cc1cccc(NC(=O)CSCC(=O)NCc2ccco2)c1	none
COc1ccccc1-c1cc2c(c(OC)c1)OCCN(CCC(C)c1ccc(C)o1)C2 (centres undefined)	none (no result: SW480 rerep, MCF10A rereplic, IL1B secr inh, Chronic BCR inh)
COCCCNc1oc(-c2ccccc2F)nc1C#N	DT40 TDP1 CPT inconclusive
